Results on 104 compounds are retold here after PubChem BioAssay AID1792 (The Scripps Research Institute Molecular Screening Center, 2009).

As usually defined, the inhibition is the drop in the measured response relative to a control, in per cent.

Molecules are shown by their SMILES. Out of some 16,000 compounds screened, about 130 (0.81%) were called active. What follows is part of a selection rich in actives, with near analogues and random picks from the rest. A number with no mark means an inactive call. No stated cut-off is given here; in the data, active means inhibition above about 75%; inactive means the rest.

NADPH oxidase 1 (Homo sapiens), sequence (Q9Y5S8 whole entry, looked up): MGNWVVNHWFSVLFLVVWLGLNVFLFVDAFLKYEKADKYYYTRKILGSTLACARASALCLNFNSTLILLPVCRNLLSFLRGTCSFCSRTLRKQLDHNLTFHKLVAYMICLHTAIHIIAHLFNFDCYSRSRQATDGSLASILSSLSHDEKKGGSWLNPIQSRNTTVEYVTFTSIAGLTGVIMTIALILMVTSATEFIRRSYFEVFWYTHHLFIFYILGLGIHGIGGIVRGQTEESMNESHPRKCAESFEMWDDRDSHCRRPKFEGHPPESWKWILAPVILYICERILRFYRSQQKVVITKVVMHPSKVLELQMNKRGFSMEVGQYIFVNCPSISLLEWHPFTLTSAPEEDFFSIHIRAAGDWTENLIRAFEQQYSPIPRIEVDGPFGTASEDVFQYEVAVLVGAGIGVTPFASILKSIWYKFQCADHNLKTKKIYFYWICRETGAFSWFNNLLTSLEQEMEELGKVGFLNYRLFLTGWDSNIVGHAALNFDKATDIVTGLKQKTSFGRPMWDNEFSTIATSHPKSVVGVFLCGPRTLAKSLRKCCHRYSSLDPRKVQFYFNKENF

This experiment has as its target NADPH oxidase 1 (Homo sapiens) (UniProt Q9Y5S8). In words: blocks human NADPH oxidase 1 activity (AID 1792). Particulars: HT29 cells, luminol chemiluminescence ROS; at 6.7 µM; hits give high values.
Take `Cc1ccc(NC(=S)C(C#N)C(=O)N2CCCC2)c(C)c1` (centres undefined): the inhibition was -73.4%.
Next, `COc1ccc(S(=O)c2ccccc2C(=O)O)c(C(=O)O)c1` (centres undefined): -11.3%; `O=S(=O)(Cc1cccc(C(F)(F)F)c1)NCc1ccc2c(c1)OCO2`: -29.2%; `CC(=O)NC(Cc1c[nH]c2ccccc12)C(=O)O` (centres undefined): -15.3%.
As for `O=C1c2ccccc2O[C@@H](c2ccccc2)[C@@H]1NC1CCCCC1`, the inhibition is -19.7%.
Consider `c1ccc(CN2CCN(Cn3nnc4ccccc43)CC2)cc1`, for which the inhibition is -54.1%.
The value for `COc1ccc(NC(=S)Nc2ccc(OC)cc2)cc1` was 3.7%; that for `CCOC(=O)c1sc2ccccc2c1N` was -25.5%; that for `Cc1c(C(=O)Nc2ccccc2)sc2cc(C(C)(C)C)sc12` was 4.35%.
In the case of `O=C(NNc1ccc(C(F)(F)F)cn1)c1ccccc1Cl`, the inhibition was 40.9%.
With `CCOC(=O)O/N=C(\N)c1ccc(Cl)cc1`, the inhibition was 26%.
In the case of `CC1CN=C(N(Cc2cccnc2)C(=O)Nc2ccc(Cl)c(Cl)c2)S1` (centres undefined), the inhibition is 11.1%.
Take `CSc1ccc(Br)cc1`: the inhibition was -59.5%.
Take `O=C1CCCCC(=O)c2ccccc2N1`: the inhibition was -36.9%.
In the case of `CSc1nnc(SC)n1CCNC(=O)Nc1cccc(Cl)c1`, the inhibition is -65%.
Turning to `O=C(NNC(=O)C1c2ccccc2Oc2ccccc21)c1cccc(F)c1`, the inhibition is -30.2%.
Next, `COc1ccccc1C1CCN(c2ccc([N+](=O)[O-])cn2)CC1`: 18%.
Next, `Cc1nn(-c2ccccc2)nc1C(=O)Nc1nnc(C2CC2)s1`: -13.2%; `Nc1[nH]c(=O)nc2nc[nH]c12`: 10.8%.
`FC(F)(F)c1cc(-c2ccc(Br)cc2)n[nH]1`: the inhibition was -47%.
In the case of `CN1CCCCC(C2=C(Cl)C(=O)CCC2)C1=O` (centres undefined), the inhibition is -2.08%.
Turning to `COC(=O)c1ccc(/C=C2\C(=O)Nc3ccccc32)n1-c1ccc(F)cc1`, the inhibition was -9.26%.
`CCOC(=O)NC(=O)/C(=C/NCc1cccs1)C(=O)OCC`: the inhibition is -20.5%.
In the case of `COc1ccc(-c2nnc(SCC(O)C(F)(F)F)n2-c2cccc(OC)c2)cc1` (centres undefined), the inhibition is -65.7%.
`CC1(C)C=Cc2cc(-c3noc(-c4ccccc4)n3)ccc2O1`: the inhibition was -38.9%.
Next, `OC(c1ccncc1)c1c[nH]c2ccccc12` (centres undefined): -46.2%; `COc1cc(-c2n[nH]c(=S)n2Cc2ccccc2)cc(OC)c1OC`: -31.5%; `O=C(Oc1ccccc1N1CCCCC1)c1sc2ccccc2c1Cl`: 85.7% (active).
Regarding `Cc1ccc(CC(=O)c2cccnc2)cc1`, the inhibition was 13.9%.
On to `NS(=O)(=O)c1ccc(Oc2c(Cl)cccc2[N+](=O)[O-])cc1`, for which the inhibition is 21.2%.
`CC(OC(=O)c1cccc(Cl)c1)c1ccc[n+](C)c1` (centres undefined): the inhibition was -47.2%.
The value for `N#Cc1nccnc1N1CCN(C(=O)c2ccccc2)CC1` was -2.33%.
Turning to `Clc1ccc(-c2csc(N/N=C\c3ccn[nH]3)n2)cc1`, the inhibition is 19%.
With `Cc1c(S(=O)(=O)c2ccc(Cl)cc2)csc1C(=O)Nc1ccc2c(c1)OCCO2`, the inhibition is -34.3%.
Regarding `O=C1CCC(=O)N(c2ccccc2)N1`, the inhibition is 5.82%.
For the compound `CC(=O)Nc1cccc(-n2nnc(SCC(=O)c3cc(-c4ccccc4)no3)n2)c1`, the inhibition was -33.7%.
Take `N#Cc1cncc(Br)c1`: the inhibition is -66.5%.
Consider `Cc1oc(-c2ccc(Cl)cc2)cc1C(=O)O/N=C(\N)Cc1nc2cccnc2n1C1CC1`, for which the inhibition was 86.4% (active).
As for `Cc1cc(C(=O)NNC(=O)c2cc(C)n(C(C)(C)C)n2)no1`, the inhibition is -45.9%.
`CC(C)CC(NC(=O)OC(C)(C)C)C(=O)OCc1ccc(CC(=O)O)cc1` (centres undefined): the inhibition was -5%.
On to `CC(C)(C)OC(=O)n1ccc2cc(Br)ccc21`, for which the inhibition is -51.3%.
As for `COc1c(/C(N)=N/O)cc(C)c2c1CCC2`, the inhibition was 8.11%.
In the case of `O=[N+]([O-])c1ccc(N2CCOCC2)cc1`, the inhibition is 23.6%.
With `O=C(O)CC(CC(=O)O)c1ccc(C(F)(F)F)cc1`, the inhibition was -30.4%.
`COc1ccc2c(OC(C)=O)coc2c1`: the inhibition was -103%.
The value for `O=C1C(Nc2ccccc2)=CC(c2ccc([N+](=O)[O-])cc2)N1c1ccccc1` (centres undefined) was -5.43%; that for `Cc1[nH]ncc1S(=O)(=O)c1ccc(Cl)cc1` was -77.8%.
On to `N#Cc1ccc(N2CCN(C(=O)c3ccco3)CC2)cc1`, for which the inhibition is -5.71%.
Regarding `Cc1ccc(S(=O)(=O)N/N=C/c2ccc(O)cc2O)cc1`, the inhibition was -34.9%.
Take `COc1ccccc1N1CCN(C/C(N)=N/O)CC1`: the inhibition is -72.5%.
With `CSc1ccc(C(F)(F)F)cc1NC(=S)Nc1ccccc1`, the inhibition was -18%.
For the compound `CCCN(CCC)S(=O)(=O)c1ccc(C(=O)N2CC3CCC(CC3)C2)cc1`, the inhibition is -49.5%.
The value for `O=C(Nc1ccccc1C(F)(F)F)N1CCCC1c1cccnc1` (centres undefined) was -8.11%.
The value for `CSc1nc(-n2nc(C)cc2C)nc(-c2ccco2)c1C#N` was -107%; that for `Cc1ccc(S(=O)(=O)NNC(=S)NC(C)(C)C)cc1` was -24.1%.
For `CCCCCCCCCCCCCC#CC(O)C(N)CO` (centres undefined), the inhibition was -24.7%.
Regarding `CCCCNC(=O)OCCSCCS(=O)(=O)c1ccc(Cl)cc1`, the inhibition was -35%.
`CSc1sc(NC(=O)N2CCOCC2)c(-c2ccc(Cl)cc2)c1C#N`: the inhibition is 17.4%.
As for `CCOC(=O)/C(C#N)=C/c1ccc(-c2nccs2)cc1C(C)(C)C`, the inhibition was 8.33%.
In the case of `O=c1c(-c2nc(-c3ccc(C(F)(F)F)cc3)no2)cnc2n1CCS2`, the inhibition is -4.83%.
In the case of `N#CC(C#N)=C/C=C(/Sc1nc2cc(Cl)ccc2s1)c1ccc(Cl)cc1`, the inhibition was -27.8%.
Take `CCCCC#Cc1cncc(C(=O)NNC(=O)Nc2ccc(Cl)cc2)c1`: the inhibition is 11.2%.
As to `O=C(Nc1ccc(C(F)(F)F)cc1)Nc1ccccc1C(=O)O`, the inhibition is -32.5%.
On to `N/C(CC(=O)Nc1ccc(F)c(Cl)c1)=N\O`, for which the inhibition is 8.11%.
Next, `CCOC(=O)N1CCN(CC(O)COc2ccc(OC(F)(F)F)cc2)CC1` (centres undefined): -47.2%; `COC(=O)c1sc(S(C)=O)c(-c2ccon2)c1C` (centres undefined): -55.1%.
The value for `COc1cccc(NC(=S)N(CCC#N)C2CCCCC2)c1` was -44.9%.
On to `O=S(=O)(Cc1nnc(-c2cc(Cl)cc(Cl)c2)o1)c1ccc(Cl)cc1`, for which the inhibition was -4.49%.
Consider `O=C(Cn1c(=Nc2ccc(F)cc2)oc2ccccc2c1=O)c1ccccc1`, for which the inhibition was -0.92%.
In the case of `FC(F)(F)c1cnc(NN=C2CCSCC2)c(Cl)c1`, the inhibition was -21.6%.
With `CC(C)(C)c1csc(Sc2ccc([N+](=O)[O-])cc2[N+](=O)[O-])n1`, the inhibition is -42.4%.
Regarding `O=C(CSC1=NCCc2ccccc21)Nc1ccc(F)cc1F`, the inhibition is 0%.
As for `O=S(=O)(c1ccc(Cl)cc1)n1nccc1/C=C/c1cccs1`, the inhibition was -18.9%.
Take `CS(=O)(=NC(=O)c1cc2ccccc2o1)c1ccc(Cl)cc1` (centres undefined): the inhibition is 3.12%.
As to `CC1=NCCNC(C)=C1N1CCOCC1`, the inhibition was -21.2%.
As to `Cc1ccc(C(=O)N2CCN(c3cccc4[nH]ccc34)CC2)cc1`, the inhibition is 76% (active).
Next, `Cc1oc(-c2ccc(Cl)cc2)cc1C(=O)N1CCN(Cc2ccccc2)CC1`: -19.5%; `COc1ccc(OC)c(CCCc2cc(OC)ccc2OC)c1`: -22.8%.
On to `COc1cc(C=C(C#N)C#N)cc(OC(C)=O)c1OC(C)=O`, for which the inhibition is 93.6% (active).
For the compound `CC(C)(C)c1ccc(NC(=O)c2ccco2)c(NC(=O)C(Cl)(Cl)Cl)c1`, the inhibition was 6.12%.
The value for `Cc1nc(-c2ccccn2)n2nnnc2c1Cl` was -68.7%.
Turning to `O=C(O)C1CCC1C(=O)Nc1nnc(C2CC2)s1` (centres undefined), the inhibition was 12%.
For the compound `Nc1c(-c2nnc(SCC(=O)c3ccccc3)o2)cnn1-c1ccccc1`, the inhibition was 26.2%.
Take `N#Cc1cn(-c2cccc(C(F)(F)F)c2)c(=O)n(Cc2ccc(Cl)cc2)c1=O`: the inhibition is 11.4%.
`CC1=CC(=O)C(CCC2=CC(=O)C(C)=CC2=O)=CC1=O`: the inhibition was 87.8% (active).
Consider `O=S(=O)(Oc1ccc(C2SCCS2)cc1)c1ccc(Br)cc1`, for which the inhibition is 10.3%.
The value for `COc1ccc(/C=N/N2CCC(=O)Nc3ccccc32)c(OC)c1` was -3%.
As to `O=C1OC2(CCCCC2)OC1c1ccccc1` (centres undefined), the inhibition is -30.5%.
For the compound `COc1ccc(NC(NC(=O)c2ccc(OC)cc2)(C(F)(F)F)C(F)(F)F)cc1`, the inhibition is -26.1%.
On to `Cc1nc(-n2cccc2)sc1C(=O)N/N=C/c1ccccc1Cl`, for which the inhibition is 6.52%.
Regarding `Cc1ccc2sc(NC(=O)NC(=O)c3c(Cl)cccc3Cl)nc2c1`, the inhibition was -14.9%.
As to `COC(=O)c1ccccc1N(C)C(=O)c1cc(OC)c(OC)c(OC)c1`, the inhibition was -18%.
Next, `CSc1nsc(SC)c1C(=O)Nc1cc(C(F)(F)F)cc(C(F)(F)F)c1`: -44%.
Next, `CC(=O)Nc1ccc(NC(=O)c2cc(C)ccc2[N+](=O)[O-])c(C)c1`: -28.7%; `Cn1cnnc1SCC(=O)Nc1cc(C(F)(F)F)cc(C(F)(F)F)c1`: -26.6%.
Regarding `COC(=O)c1cc(OC)c(OC)cc1NS(=O)(=O)c1ccsc1C(=O)OC`, the inhibition was -24.8%.
The value for `O=C(Nc1ccc(C(F)(F)F)cn1)c1ccc(Oc2cc(Cl)cc(Cl)c2)o1` was -58.2%; that for `N#C/C(=C\N1CCc2ccccc21)S(=O)(=O)c1ccc(C(F)(F)F)cn1` was -30.5%; that for `CCCCOC(=O)c1ccc(-c2ccccn2)s1` was -10.4%.
Next, `CC1(C)CC(=O)c2c(NCc3ccco3)sc(C#N)c2C1`: -14.6%; `Cc1noc(C)c1S(=O)(=O)NCc1cc(F)cc2c1OCOC2`: -23.9%.
As for `O=[N+]([O-])c1ccc(CSc2nc3cc(Cl)c(F)cc3[nH]2)cc1`, the inhibition is 10.8%.
In the case of `O=C(O)c1cc(=O)[nH]c2c(Cl)cc(Cl)cc12`, the inhibition was -17.9%.
With `CCCCc1ccc(S(N)(=O)=O)cc1`, the inhibition was -14.9%.
